Data on four molecules can be found in PubChem BioAssay (EPA / NIEHS).

Common to all, as to conditions: mRNA level, 48 h; actives raise or lower the signal
Read-out in assay [1]: Cytochrome P450 (CYP24A1), CYP24A1 (gene 1591)
The experiment in a line: LTEA_HepaRG_CYP24A1: Life Technologies and Expression Analysis (LTEA) Assay for Cytochrome P450 (CYP24A1) using HepaRG (AID 2283478). The method in brief:
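HepaRG, 48 h chemical exposure, 8-pt half-log CRC from 100 uM, 0.5% DMSO vehicle, duplicates. Endpoint: CYP24A1 mRNA by Fluidigm TaqMan qRT-PCR, normalized ACTB/GAPDH/POLR2A; gain/loss fit vs DMSO.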

Read-out in assay [2]: Cytochrome P450 (CYP1A2), CYP1A2 (gene 1544)
The experiment in a line: LTEA_HepaRG_CYP1A2: Life Technologies and Expression Analysis (LTEA) Assay for Cytochrome P450 (CYP1A2) using HepaRG (AID 2283479). The method in brief:
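CYP1A2 transcript induction or loss, quantified by Fluidigm qRT-PCR against three housekeeping genes, was fitted bidirectionally against 0.5% DMSO controls. Human HepaRG cells received eight half-log concentrations from 100 uM over 48 h.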

Read-out in assay [3]: cysteine-aspartic acid protease (CASP8), CASP8 (gene 841)
The experiment in a line: LTEA_HepaRG_CASP8: Life Technologies and Expression Analysis (LTEA) Assay for cysteine-aspartic acid protease (CASP8) using HepaRG (AID 2283480). In a few lines:
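HepaRG, 48 h exposure, duplicate wells; 8 conc, half-log from 100 uM, 0.5% DMSO. Serum-free induction medium. CASP8 mRNA by TaqMan qRT-PCR, norm. ACTB/GAPDH/POLR2A; gain/loss fitted vs DMSO.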

Read-out in assay [4]: Cytochrome P450 (CYP2B6), CYP2B6 (gene 1555)
The experiment in a line: LTEA_HepaRG_CYP2B6: Life Technologies and Expression Analysis (LTEA) Assay for Cytochrome P450 (CYP2B6) using HepaRG (AID 2283481). In a few lines: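 HepaRG cells plated 48 h, switched to serum-free induction medium, then dosed 48 h (8 points, half-log from 100 uM, 0.5% DMSO). RNA isolated; CYP2B6 expression measured by qRT-PCR; gain or loss fitted relative to DMSO.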

Read-out in assay [5]: Cytochrome P450 2C19 (Homo sapiens) (UniProt P33261)
The experiment in a line: LTEA_HepaRG_CYP2C19: Life Technologies and Expression Analysis (LTEA) Assay for CYP2C19 using HepaRG (AID 2283482). In a few lines:
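Transcript levels of CYP2C19 were quantified by qRT-PCR after HepaRG cells were treated for 48 hours with test chemicals up to 100 uM (eight half-log concentrations, 0.5% DMSO vehicle). Gain or loss of signal was fitted relative to DMSO.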

Read-out in the next assay: CYP2C8 (gene 1558)
The experiment in a line: LTEA_HepaRG_CYP2C8: Life Technologies and Expression Analysis (LTEA) Assay for CYP2C8 using HepaRG (AID 2283483). The method in brief:
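CYP2C8 mRNA induction or loss, by qRT-PCR normalized to ACTB/GAPDH/POLR2A, is read in HepaRG cells after 48 h treatment. Concentrations run from 100 uM down in half-log dilutions, with 0.5% DMSO as vehicle and baseline.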

Read-out in another assay: CYP2C9 (gene 1559)
The experiment in a line: LTEA_HepaRG_CYP2C9: Life Technologies and Expression Analysis (LTEA) Assay for CYP2C9 using HepaRG (AID 2283484). The method in brief: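 Cells plated 48 h, switched to serum-free induction medium, then treated in duplicate for 48 h at eight concentrations (max 100 uM, 0.5% DMSO). RNA then analysed by qRT-PCR for CYP2C9; curves fitted in both directions relative to DMSO.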

Read-out in a further assay: CYP2E1 (gene 1571)
The experiment in a line: LTEA_HepaRG_CYP2E1: Life Technologies and Expression Analysis (LTEA) Assay for CYP2E1 using HepaRG (AID 2283485). In a few lines:
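HepaRG cells, plated 48 h, then exposed 48 h in serum-free induction medium to eight half-log concentrations from 100 uM in 0.5% DMSO, duplicate. CYP2E1 mRNA by qRT-PCR, normalized to ACTB/GAPDH/POLR2A; bidirectional fit versus DMSO.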

Read-out in the next assay: CYP4A11 (gene 1579)
The experiment in a line: LTEA_HepaRG_CYP4A11: Life Technologies and Expression Analysis (LTEA) Assay for CYP4A11 using HepaRG (AID 2283486). The method in brief:
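HepaRG, 48 h chem exposure, 8 conc (100 uM top, half-log), 0.5% DMSO vehicle; qRT-PCR readout, housekeeping-gene normalized; bidirectional curve fit vs DMSO baseline.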

Read-out in assay [6]: Pro-epidermal growth factor (Homo sapiens) (UniProt P01133)
The experiment in a line: LTEA_HepaRG_EGF: Life Technologies and Expression Analysis (LTEA) Assay for Epidermal growth factor (EGF) using HepaRG (AID 2283489). The method in brief:
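HepaRG, 48 h dosing, 100 uM top, half-log x8, 0.5% DMSO. Readout: TaqMan qRT-PCR (Fluidigm array), housekeeping-normalized. Gain or loss of signal fit vs DMSO.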

Read-out in assay [7]: Early growth response protein 1 (EGR1) transcription factor, EGR1 (gene 1958)
The experiment in a line: LTEA_HepaRG_EGR1: Life Technologies and Expression Analysis (LTEA) Assay for Early growth response protein 1 (EGR1) transcription factor using HepaRG (AID 2283490). In a few lines:
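Read-out is EGR1 mRNA level by qRT-PCR, normalized to three housekeeping genes and analysed for gain or loss of signal against 0.5% DMSO. Source cells: human HepaRG, treated 48 h at up to 100 uM in half-log dilutions.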

Read-out in assay [8]: Ezrin (EZR), EZR (gene 7430)
The experiment in a line: LTEA_HepaRG_EZR: Life Technologies and Expression Analysis (LTEA) Assay for Ezrin (EZR) using HepaRG (AID 2283491). The method in brief:
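Gain or loss of EZR mRNA is scored relative to 0.5% DMSO in human HepaRG cultures treated 48 h with test chemicals in duplicate, eight half-log concentrations from 100 uM.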

Read-out in assay [9]: Cytochrome P450 3A7 (Homo sapiens) (UniProt P24462)
The experiment in a line: LTEA_HepaRG_CYP3A7: Life Technologies and Expression Analysis (LTEA) Assay for CYP3A7 using HepaRG (AID 2283492). In a few lines: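 Human HepaRG liver cells, 48 h post-plating, switched to serum-free induction medium and exposed in duplicate for 48 h. Dosing: 100 uM top, half-log dilutions, 8 points, 0.5% DMSO vehicle. Read-out: CYP3A7 mRNA, gain or loss fitted against DMSO baseline.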

Read-out in another assay: CYP3A5 (gene 1577)
The experiment in a line: LTEA_HepaRG_CYP3A5: Life Technologies and Expression Analysis (LTEA) Assay for CYP3A5 using HepaRG (AID 2283493). In a few lines: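 HepaRG cells, plated 48 h then in serum-free induction medium, dosed in duplicate for 48 h with eight half-log concentrations up to 100 uM in 0.5% DMSO. Gene mRNA by Fluidigm TaqMan qRT-PCR, normalized to ACTB, GAPDH, POLR2A.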

Read-out in assay [10]: Fatty Acid-Binding Protein 1 (FABP1), FABP1 (gene 2168)
The experiment in a line: LTEA_HepaRG_FABP1: Life Technologies and Expression Analysis (LTEA) Assay for Fatty Acid-Binding Protein 1 (FABP1) using HepaRG (AID 2283494). The method in brief: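 HepaRG, 48 h post-plating switched to serum-free induction medium, then dosed 48 h (duplicate, 8 pts, ≤100 uM, 0.5% DMSO). RNA → Fluidigm TaqMan qRT-PCR, FABP1 normed to ACTB/GAPDH/POLR2A. Bidirectional curve fit vs DMSO.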

Read-out in assay [11]: Cytochrome P450 7A1 (Homo sapiens) (UniProt P22680)
The experiment in a line: LTEA_HepaRG_CYP7A1: Life Technologies and Expression Analysis (LTEA) Assay for Cytochrome P450 7A1 (CYP7A1) using HepaRG (AID 2283496). The method in brief: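 HepaRG cells plated 48 h, then switched to serum-free induction medium and exposed in duplicate for 48 h to 8-point half-log series from 100 uM in 0.5% DMSO. CYP7A1 mRNA by qRT-PCR (TaqMan), normalized to ACTB/GAPDH/POLR2A; bidirectional fit versus DMSO.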

Read-out in assay [12]: Glutathione S-Transferase (GSTA2), GSTA2 (gene 2939)
The experiment in a line: LTEA_HepaRG_GSTA2: Life Technologies and Expression Analysis (LTEA) Assay for Glutathione S-Transferase (GSTA2) using HepaRG (AID 2283497). In a few lines:
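HepaRG, 48 h dosing, 8-pt half-log CRC from 100 uM, 0.5% DMSO vehicle, n=2; RNA → Fluidigm TaqMan qRT-PCR; GSTA2 vs ACTB/GAPDH/POLR2A; gain/loss fit vs DMSO.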

Read-out in assay [13]: DNA damage-inducible transcript 3 (DDIT3), DDIT3 (gene 1649)
The experiment in a line: LTEA_HepaRG_DDIT3: Life Technologies and Expression Analysis (LTEA) Assay for DNA damage-inducible transcript 3 (DDIT3) using HepaRG (AID 2283488). In a few lines: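 HepaRG cells, 48 h after plating, exposed 48 h in serum-free induction medium to 8 half-log concentrations up to 100 uM in 0.5% DMSO, in duplicate. DDIT3 mRNA measured by TaqMan qRT-PCR, normalized to ACTB, GAPDH and POLR2A. Fitted bidirectionally against DMSO.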

Read-out in assay [14]: Cytochrome P450 4A22 (Homo sapiens) (UniProt Q5TCH4)
The experiment in a line: LTEA_HepaRG_CYP4A22: Life Technologies and Expression Analysis (LTEA) Assay for Cytochrome P450 4A22 (CYP4A22) using HepaRG (AID 2283495). In a few lines:
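Readout is CYP4A22 transcript induction or loss, quantified by qRT-PCR and normalized to ACTB, GAPDH and POLR2A. Human HepaRG cells receive test chemicals for 48 h at eight half-log concentrations from 100 uM in 0.5% DMSO.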

The source made the active and inactive calls. Rule for the calls: active = hit-call score of the fitted dose curve at least 0.9, where 1 is the maximum; inactive = score below 0.9.

Cytochrome P450 3A7 (Homo sapiens), sequence (P24462 whole entry, looked up): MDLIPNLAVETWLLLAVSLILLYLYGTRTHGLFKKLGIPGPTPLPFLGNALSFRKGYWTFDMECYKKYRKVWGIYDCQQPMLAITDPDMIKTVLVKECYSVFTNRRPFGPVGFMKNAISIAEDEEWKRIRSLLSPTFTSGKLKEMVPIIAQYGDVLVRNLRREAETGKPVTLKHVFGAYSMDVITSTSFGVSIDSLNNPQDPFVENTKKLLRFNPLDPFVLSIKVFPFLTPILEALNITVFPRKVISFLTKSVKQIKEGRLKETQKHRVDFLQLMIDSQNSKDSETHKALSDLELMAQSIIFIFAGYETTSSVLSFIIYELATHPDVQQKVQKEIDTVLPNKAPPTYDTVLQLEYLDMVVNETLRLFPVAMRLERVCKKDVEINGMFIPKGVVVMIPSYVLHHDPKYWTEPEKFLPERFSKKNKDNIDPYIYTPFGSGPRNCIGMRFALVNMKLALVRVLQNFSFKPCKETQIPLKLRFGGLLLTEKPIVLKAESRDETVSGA
Cytochrome P450 2C19 (Homo sapiens), sequence (P33261 whole entry, looked up): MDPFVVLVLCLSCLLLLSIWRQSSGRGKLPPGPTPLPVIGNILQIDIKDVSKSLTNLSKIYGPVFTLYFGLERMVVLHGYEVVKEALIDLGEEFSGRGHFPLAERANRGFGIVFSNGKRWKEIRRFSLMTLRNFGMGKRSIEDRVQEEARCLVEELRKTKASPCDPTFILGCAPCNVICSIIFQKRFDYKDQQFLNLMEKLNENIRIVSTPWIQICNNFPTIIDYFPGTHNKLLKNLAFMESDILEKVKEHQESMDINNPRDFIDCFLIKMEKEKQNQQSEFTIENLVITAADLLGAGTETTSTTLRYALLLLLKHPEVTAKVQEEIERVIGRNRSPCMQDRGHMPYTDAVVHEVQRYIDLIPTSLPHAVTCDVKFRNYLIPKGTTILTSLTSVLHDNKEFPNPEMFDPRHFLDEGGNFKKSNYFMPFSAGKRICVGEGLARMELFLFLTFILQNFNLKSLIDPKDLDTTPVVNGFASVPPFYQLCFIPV

Take `CCCCCCCCN(C)C`: the call (in assay [1]; in [2]; in assay [3]; in assay [4]; in assay [5]; with CYP2C8 (gene 1558)) was inactive. Also, the call (with CYP2C9 (gene 1559); in the assay with CYP2E1 (gene 1571); with CYP4A11 (gene 1579); in assay [6]; in assay [7]; in assay [8]) was inactive. The molecule was called inactive (in assay [9]; with CYP3A5 (gene 1577); in [10]; in [11]; in assay [12]).

One may read the AC50 as the concentration at which the activity in the assay is half-maximal. Consider `O=C(O)c1cccc(C(=O)O)c1`, for which the molecule was called inactive (in [1]; in assay [3]; in assay [4]; in assay [5]; with CYP2C8 (gene 1558); with CYP2C9 (gene 1559)). Besides, the result (in the assay with CYP2E1 (gene 1571); with CYP4A11 (gene 1579); in [13]; in [6]; in assay [7]; in assay [8]) was inactive. Also, the molecule was classed as inactive (in assay [9]; with CYP3A5 (gene 1577); in assay [11]; in assay [12]). Further, the AC50 in assay [2] was 82.6 µM (active).

For the molecule `CCCOc1ccc(S(=O)(=O)N2CCN(CC)CC2)cc1-c1nc2c(CC)n(Cc3ccccn3)nc2c(=O)[nH]1`, the molecule was classed as inactive (in assay [1]; in assay [3]; with CYP2C9 (gene 1559); in assay [6]; in assay [7]; in [8]). Further, the result (in the assay with CYP3A5 (gene 1577); in assay [12]) was inactive. The concentration at half-maximal activity (AC50) in [2] is 79.4 µM (active); in [4] it was 5.14 µM (active); in assay [5], 18.2 µM (active); with CYP2C8 (gene 1558), 3.5 µM (active); with CYP2E1 (gene 1571) it was 4.54 µM (active); with CYP4A11 (gene 1579), 30.9 µM (active). Also, the AC50 was 1.22 µM (active) in assay [9], 12.1 µM (active) in [10] and 4.07 µM (active) in assay [11].

Take `CC(C)C(=O)Nc1ccc([N+](=O)[O-])c(C(F)(F)F)c1`: the molecule was called inactive (in [1]; in [3]; in assay [8]; with CYP3A5 (gene 1577)). The AC50 was 14.9 µM (active) in assay [2]; 63.2 µM (active) in assay [4]; 77.3 µM (active) in assay [5]; 15.8 µM (active) with CYP2C8 (gene 1558); 66 µM (active) with CYP2C9 (gene 1559); 43.9 µM (active) with CYP2E1 (gene 1571). The AC50 is 50.4 µM (active) with CYP4A11 (gene 1579); 50 µM (active) in [6]; 81.9 µM (active) in assay [7]; 37.9 µM (active) in assay [10]; 41.7 µM (active) in [14]; 67.6 µM (active) in assay [11]. In addition, the AC50 in assay [12] is 65.8 µM (active).
